The results in this text go back to PubChem BioAssay (Tox21).

Where “and” joins values, the source holds several entries; their conditions need not be identical. Equal entries are not always repeated. A number with no mark means an inactive call. Results filed as inconclusive are left out. Calls of active or inactive are those of the source. Unless noted, calls follow the shape of the dose curve; as a rule, active = well fitted curve in the direction sought with a large enough effect in the repeat runs; inconclusive = weak or mixed curves; inactive = no such curve, though single readings can be large; an effect the other way counts as inactive or inconclusive.

The nature of assay [1]: qHTS assay for small molecule agonists of the p53 signaling pathway (AID 651631; calls by dose curve; also: nearly all actives have a fitted effect of over 15% in size; also: potency is read from the fitted curve at half-maximal effect). Put shortly: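 We treat p53RE-bla HCT-116 cells with compounds for 16 h at 37 °C, add LiveBLAzer B/G FRET substrate for 2 h at room temperature, and measure fluorescence intensity.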
(qHTS replaces the single test concentration by a dilution series.)

Assay [2] in a line: qHTS assay for small molecules that induce genotoxicity in human embryonic kidney cells expressing luciferase-tagged ATAD5 (AID 651632). Also: nearly all actives have a fitted effect of over 15% in size. Put shortly: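 Reporter cells (HEK293T) express luciferase-tagged ATAD5, a protein that accumulates after DNA damage. Treat 16 hr at 37C/5% CO2, add Amplite, wait 30 min at RT, and read luminescence.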
Assay [3] in a line: qHTS assay for small molecule disruptors of the mitochondrial membrane potential - cell viability (AID 720634; calls by dose curve;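 also: human HepG2 liver cancer cells; series mostly up to about 83 µM; nearly all actives have a fitted effect of over 20% in size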). Put shortly: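 Measuring cytotoxicity alongside mitochondrial potential, the screen quantified ATP by luminescence in HepG2 cells after 1 hr compound incubation and a 30 min room-temperature CellTiter-Glo step.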
The nature of assay [4]: qHTS assay to test for compound auto fluorescence at 590 nm (red) in HepG2 cells (AID 720674). The gist of the method:
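Compound auto-fluorescence is scored relative to Rose Bengal sodium, measured at 540/590 nm in live HepG2 cultures after 1 hr compound contact (37 C, 5% CO2).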

Assay [5] is described as follows: qHTS assay to test for compound auto fluorescence at 535 nm (green) in HepG2 cells (AID 720675).
Assay [6] can be described thus: qHTS assay to test for compound auto fluorescence at 460 nm (blue) in HEK293 cells (AID 720678). The gist of the method: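 Measured: blue fluorescence (Ex 405/Em 460 nm) of compound-treated HEK293 cells, incubated overnight at 37C with 5% CO2 and scaled to triamterene equivalents.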
The nature of assay [7]: qHTS assay to test for compound auto fluorescence at 590 nm (red) in HEK293 cells (AID 720679). The gist of the method:
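Using HEK293 cells at 2,000 per well, the screen added 23 nL of each compound after cell attachment and incubated overnight (37C, 5% CO2). The plate reader then captured red-label fluorescence, Ex/Em 540/590nm.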

A short description of assay [8]: qHTS assay to test for compound auto fluorescence at 535 nm (green) in HEK293 cells (AID 720680).
Assay [9] is described as follows: qHTS assay to test for compound auto fluorescence at 460 nm (blue) in HEK293 cell free culture (AID 720681). The gist of the method: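 Test compounds were pinned into cell-free culture medium (DMEM with 10% FBS) and fluorescence was read directly at Ex/Em 405/460 nm. Signals were expressed as fluorescence equivalents of triamterene, with DMSO vehicle as control.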

Assay [10] can be described thus: qHTS assay to test for compound auto fluorescence at 535 nm (green) in HEK293 cell free culture (AID 720682). The gist of the method: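 Green-channel intensity (Ex/Em 485/535 nm) was recorded from compound-treated wells containing only DMEM with 10% FBS. Fluorescein provided the equivalency standard.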
A short description of assay [11]: qHTS assay to test for compound auto fluorescence at 590 nm (red) in HEK293 cell free culture (AID 720683). The gist of the method:
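Tox21 10K library compounds were pinned into cell-free DMEM with 10% FBS and fluorescence was read at excitation 540 nm. Activity is expressed as Rose Bengal sodium equivalency.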

The nature of assay [12]: qHTS assay to test for compound auto fluorescence at 590 nm (red) in HepG2 cell free culture (AID 720684). The gist of the method:
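Red fluorescence (540 nm excitation, 590 nm emission) was measured after compound transfer into cell-free MEM supplemented with 10% FBS. Values are equivalencies against Rose Bengal sodium.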

The nature of assay [13]: qHTS assay to test for compound auto fluorescence at 460 nm (blue) in HepG2 cell free culture (AID 720685). The gist of the method: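 Compound (23 nL) or DMSO pinned into cell-free MEM with 10% FBS; blue fluorescence read at 405/460 nm excitation/emission, expressed as auto-fluorescence equivalency to triamterene.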
Assay [14] is described as follows: qHTS assay to test for compound auto fluorescence at 535 nm (green) in HepG2 cell free culture (AID 720686).
The nature of assay [15]: qHTS assay to test for compound auto fluorescence at 460 nm (blue) in HepG2 cells (AID 720687). The gist of the method: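 Cells (2,000/well in MEM with 10% FBS) attached overnight at 37 C, then were exposed to compound or DMSO for 1 hr at 37 C, 5% CO2. Fluorescence read at Ex/Em 405/460 nm, expressed as triamterene-equivalent signal.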
The nature of assay [16]: qHTS assay for small molecules that induce genotoxicity in human embryonic kidney cells expressing luciferase-tagged ATAD5 - cell viability (AID 651634; calls by dose curve; also: nearly all actives have a fitted effect of over 25% in size; also: potency is read from the fitted curve at half-maximal effect). Put shortly:
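Seeding of 2,000 HEK293T ATAD5-luciferase cells per well preceded pin-tool compound transfer. Plates sat 15.5 hr at 37C under 5% CO2, then fluorescence was read after 30 min with CellTiter-Fluor.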

Assay [17] has as its target Glucocorticoid receptor (Homo sapiens) (UniProt P04150). Description: qHTS assay to identify small molecule agonists of the glucocorticoid receptor (GR) signaling pathway (AID 720691; active = well fitted activation curve with a large enough effect in the signal ratio in the repeat runs, not every such curve was filed as active; the % refers to the signal ratio). The gist of the method:
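Reporter read-out: fluorescence intensity following 2 h room-temperature LiveBLAzer B/G FRET substrate loading. Prior step: GR-bla HeLa cells held 4 h, then treated 18 h at 37 C.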

The target is the same in assay [18]. The experiment in a line: qHTS assay to identify small molecule antagonists of the glucocorticoid receptor (GR) signaling pathway (AID 720692; active = well fitted inhibition curve with a large enough effect in the signal ratio in the repeat runs, not every such curve was filed as active; the % refers to the signal ratio). Put shortly: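 Dexamethasone (5 nM final) stimulated a stably integrated GRE-beta-lactamase reporter in HeLa cells during 18 h co-incubation with compounds; signal was quantified as fluorescence intensity of B/G FRET substrate after 2 h.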

The nature of assay [19]: qHTS assay for small molecule agonists of the p53 signaling pathway - cell viability (AID 651633; calls by dose curve;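 also: p53RE-bla HCT reporter cells with a stable beta-lactamase p53 reporter; series mostly up to about 83 µM; nearly all actives have a fitted effect of over 30% in size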). The gist of the method: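 p53RE-bla cells, seeded at 4,000 per well and rested 5 h at 37 C/5% CO2, received compounds in DMSO for 16 h at 37 C. CellTiter-Glo was then added, and luminescence was read after 30 min at room temperature to gauge cytotoxicity.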
Assay [20] in a line: qHTS assay for small molecule disruptors of the mitochondrial membrane potential (AID 720635). Also: potency is read from the fitted curve at half-maximal effect. Put shortly:
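HepG2 cells (2,000/well) attached overnight at 37C, then took compound for 1 hr at 37C, 5% CO2. Mito-MPS dye was added for 30 min; fluorescence was read at 490/535 nm (monomers) and 540/590 nm (aggregates).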

Chain of Glucocorticoid receptor (Homo sapiens) (P04150 whole entry, looked up): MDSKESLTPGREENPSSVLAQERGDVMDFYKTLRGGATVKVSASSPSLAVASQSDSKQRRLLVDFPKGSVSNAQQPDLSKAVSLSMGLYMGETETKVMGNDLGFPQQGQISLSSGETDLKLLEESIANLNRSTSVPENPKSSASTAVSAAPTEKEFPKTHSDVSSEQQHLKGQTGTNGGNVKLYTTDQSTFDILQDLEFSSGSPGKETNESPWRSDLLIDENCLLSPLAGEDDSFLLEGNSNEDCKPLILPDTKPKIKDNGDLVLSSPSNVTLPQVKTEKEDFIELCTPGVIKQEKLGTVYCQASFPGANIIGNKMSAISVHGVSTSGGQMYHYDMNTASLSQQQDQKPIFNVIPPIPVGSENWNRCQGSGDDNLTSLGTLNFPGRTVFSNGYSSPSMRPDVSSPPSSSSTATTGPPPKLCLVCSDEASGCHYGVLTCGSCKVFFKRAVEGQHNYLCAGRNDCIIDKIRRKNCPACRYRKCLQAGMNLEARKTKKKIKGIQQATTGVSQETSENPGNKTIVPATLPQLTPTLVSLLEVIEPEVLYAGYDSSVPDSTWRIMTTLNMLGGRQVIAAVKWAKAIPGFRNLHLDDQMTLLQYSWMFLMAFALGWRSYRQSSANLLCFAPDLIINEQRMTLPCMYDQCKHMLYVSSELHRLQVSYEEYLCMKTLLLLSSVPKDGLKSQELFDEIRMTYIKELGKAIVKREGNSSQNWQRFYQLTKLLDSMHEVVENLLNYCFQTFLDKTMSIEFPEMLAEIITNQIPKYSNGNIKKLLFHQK

Regarding `CCCC[P+](CC)(CCCC)CCCC` (tested in a mixture with another compound), the Potency result in [1], in assay [2] and in assay [3] was “inactive” throughout. Further, the compound was called inactive in assay [4], in assay [5], in [6], in assay [7], in assay [8] and in assay [9]. For the same compound, the compound was called inactive in assay [10], in assay [11], in [12], in assay [13], in assay [14] and in assay [15].

On to `O=C=NC1CCCCC1`, for which the Potency result in [1], in assay [16], in [3], in assay [17] and in assay [18] was “inactive” throughout. For the same compound, the outcome in assay [4], in [5], in assay [6], in assay [7], in assay [8] and in assay [9] was inactive. In addition, the call in assay [10], in [12], in [13], in [14] and in [15] was inactive.

Consider `Clc1ccc(Cl)c(Cl)c1`, for which the Potency entry in [1], in assay [19], in assay [16], in [3] and in assay [20] was “inactive” each time. Further, the call in assay [4], in assay [6], in [7], in assay [8], in assay [9] and in [10] was inactive. Further, the outcome in assay [11], in [12], in [13], in assay [14] and in [15] was inactive.

For the compound `N#CC(C#N)=C(C#N)C#N`, the Potency result in assay [1], in assay [2], in assay [16], in assay [3], in assay [17] and in assay [18] was “inactive” each time. In addition, the compound was called inactive in assay [4], in assay [5], in [6], in assay [7], in [8] and in [9]. In addition, the result in assay [10], in assay [12], in assay [13], in assay [14] and in [15] was inactive.

Consider `O=C1c2ccccc2C(=O)N1SC(Cl)(Cl)Cl`, for which the Potency in assay [1] is 8.51 µM (active) and 4.33 µM (active); in [16], 60.3 µM (active); in [20] it was 4.79 µM (active) and 7.7 µM (active). In [2], the Potency result is “inactive”. Also, the outcome in assay [4], in assay [5], in [6], in assay [7], in [8] and in assay [9] was inactive. Further, the result in assay [10], in assay [11], in assay [12], in assay [13], in [14] and in assay [15] was inactive.

As for `FC(F)OC(F)(F)C(F)Cl` (centres undefined), the Potency result in assay [1], in [19], in assay [16], in [3], in assay [20] and in assay [17] was “inactive” in each case. Moreover, in assay [18], the Potency result was “inactive”. The compound was classed as inactive in assay [4], in assay [5], in assay [6], in [7], in assay [8] and in assay [9]. Moreover, the outcome in [10], in [11], in assay [12], in [13], in assay [14] and in assay [15] was inactive.

`CN1CC[C@]23c4c5ccc(O)c4O[C@H]2[C@@H](O)CC[C@H]3[C@H]1C5`: the Potency result in assay [1], in [2], in [16], in assay [3], in assay [20] and in assay [18] was “inactive” throughout. Besides, the call in assay [4], in assay [5], in assay [6], in [7], in assay [8] and in assay [9] was inactive. Further, the outcome in assay [10], in [11], in assay [12], in [13], in assay [14] and in assay [15] was inactive.

Turning to `CC(C)c1ccc(OP(=O)(Oc2ccc(C(C)C)cc2)Oc2ccc(C(C)C)cc2)cc1`, the Potency entry in assay [1], in [2] and in assay [19] was “inactive” throughout. In addition, the compound was called inactive in assay [4], in [6], in [7], in [8], in [9] and in [10]. The compound was classed as inactive in [11], in [12], in [13], in [14] and in [15].

As to `O=C(Cl)OCCOCCOC(=O)Cl`, the Potency entry in [1], in assay [2], in [17] and in assay [18] was “inactive” in each case. Besides, the outcome in [4], in assay [5], in assay [6], in assay [7], in [8] and in [9] was inactive. In addition, the call in [10], in [11], in assay [12], in assay [13], in assay [14] and in assay [15] was inactive.

On to `CC(Cc1ccccc1)NCc1ccccc1Cl` (centres undefined), for which the Potency entry in assay [1], in assay [2], in assay [16], in [3] and in assay [18] was “inactive” throughout. For the same compound, the outcome in assay [4], in assay [5], in assay [6], in [7], in [8] and in assay [9] was inactive. The compound was classed as inactive in assay [10], in assay [12], in assay [13], in [14] and in [15].

As to `CC(C)CCCCCCCOC(=O)c1ccccc1C(=O)OCCCCCCCC(C)C`, the Potency result in assay [1], in assay [19], in assay [16], in assay [3], in assay [20] and in assay [17] was “inactive” each time. In addition, the Potency result in assay [18] is “inactive”. The outcome in assay [4], in [5], in assay [6], in assay [7], in assay [8] and in assay [9] was inactive. In addition, the result in assay [10], in assay [11], in [12], in assay [13], in assay [14] and in assay [15] was inactive.

With `C=CC(C)(CCC=C(C)C)OC(=O)c1ccccc1N` (centres undefined), the Potency entry in assay [1], in [19], in assay [3] and in assay [17] was “inactive” throughout. Besides, the call in assay [4], in [5], in assay [6], in assay [7], in [8] and in assay [9] was inactive. The compound was classed as inactive in assay [10], in assay [12], in assay [13], in assay [14] and in assay [15].

Consider `Cc1cnc(C2=NC(C)(C(C)C)C(=O)N2)c(C(=O)O)c1` (centres undefined), for which the Potency entry in assay [1], in assay [2], in assay [19] and in assay [18] was “inactive” throughout. Also, the compound was classed as inactive in [4], in assay [5], in assay [6], in assay [7], in assay [8] and in [9]. Besides, the compound was classed as inactive in assay [10], in assay [11], in [12], in assay [13], in [14] and in [15].

For the compound `CCCCOC(=O)CCC(=O)OCCCC`, the Potency result in assay [1], in assay [2], in assay [16] and in assay [20] was “inactive” throughout. Further, the outcome in assay [4], in [5], in [6], in [7], in [8] and in [9] was inactive. The outcome in assay [10], in [11], in assay [12], in assay [13], in [14] and in assay [15] was inactive.
